Gli-Sufu block – antagonists of Gli-Sufu signaling; Sufu-KO-LIGHT fibroblasts, Gli luciferase reporter luminescence; inhibition, % at 5 µM; 340,000 tested, 0.74% active; AID 588413;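 active = inhibition above about 55%, limit read from the data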
SRC1 inh – inhibits human SRC1 coactivator; HEK293 GAL4-SRC1 luciferase reporter, luminescence; inhibition, % at 3.6 µM; 360,000 tested, 0.12% active;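 active = inhibition above the campaign mean plus 3 SD, with each screening campaign given its own cutoff, cut at about 60% in these data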
SRC3 inh – human NCOA3 inhibition | inhibition, % at 3.6 µM | Q9Y6Q9 | HEK293 GAL4-SRC3 luciferase reporter, luminescence | AID 588352 | 360,000 tested, 0.17% active;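 active = inhibition above a per-campaign cutoff, the mean of all compounds plus 3 SD, cut at about 60% in these data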;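 also: higher means less SRC3-driven luciferase light from the GAL4 reporter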
NR2F2 inh – inhibitors of human COUP-TFII (NR2F2) | P24468 | HEK293T NGFI-A luciferase reporter, luminescence | inhibition, % at 8.6 µM | 370,000 tested, 0.7% active | AID 686940;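 active = inhibition above a per-plate cutoff, mean inhibition of test wells between control levels plus 3 SD, cut at about 38% in these data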;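 also: cells cotransfected with COUP-TFII expression vector driving the NGFI-A reporter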
SRC2 inh – human SRC2 (NCOA2) inhibition; HEK293 GAL4-SRC2 luciferase reporter, luminescence; inhibition, % at 9 µM; 370,000 tested, 0.17% active;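 active = inhibition above the mean inhibition of all tested compounds plus 3 SD, set per campaign, cut at about 52% in these data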
LRH-1 inv ag – suppresses constitutive activity of human LRH-1 | 360,000 tested, 0.13% active | HEK293T StAR-luciferase reporter, LRH-1 transfected, 24 h | inhibition, % at 3.6 µM;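 active = inhibition above the mean inhibition of all tested compounds plus 3 SD, cut at about 73% in these data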
Gli-Sufu confirm – Gli-SUFU antagonism confirmation, single concentration; shares compounds with Gli-Sufu block; Sufu-KO-LIGHT cells, Gli luciferase reporter, luminescence; inhibition, % at 5 µM; 2,500 tested, 40% active;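 active = mean inhibition at 5 µM reaching about 45%, limit read from the data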
SufuKO cytotox – counter-screen for Gli-SUFU antagonists: cytotoxicity. shares compounds with Gli-Sufu block. Sufu-KO-LIGHT cells cytotoxicity, ATP luminescence. cytotoxicity, % at 5 µM. 2,500 tested, 32% active;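 active = mean cytotoxicity at 5 µM above about 25%, limit read from the data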;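 also: cells exposed to compound overnight for roughly 16 to 18 hours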
Wnt3a counter – Wnt3a reporter inhibition counter-screen | shares compounds with Gli-Sufu block | Wnt-LIGHT cells, Wnt3a-driven luciferase reporter, luminescence | inhibition, % at 6.25 µM | 2,500 tested, 20% active | AID 651995;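 active = mean inhibition above about 25%, limit read from the data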
Gal4-VP16 ctr – counter-screen for COUP-TFII antagonists: inhibitors of VP16; HEK293 Gal4-VP16 luciferase reporter, luminescence; shares compounds with NR2F2 inh; 2,500 tested, 25% active; AID 687007; inhibition, % at 8.5 µM; in the data active = inhibition above about 13%
NR2F2 inh conf – confirmation of human COUP-TFII (NR2F2) inhibitors; shares compounds with NR2F2 inh; HEK293 NGFI-A luciferase reporter, luminescence; inhibition, % at 8.5 µM; 2,500 tested, 45% active; AID 687008;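 active = mean inhibition over three repeats above a set limit taken from the earlier primary screen, cut at about 38% in these data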
A number is an active result; - = inactive; . = not tested or not shown. Rows were chosen to be rich in hits. Some 1.3% of all compounds tested hit in one or more screens of this group.

SMILES	Gli-Sufu block	SRC1 inh	SRC3 inh	NR2F2 inh	SRC2 inh	LRH-1 inv ag	Gli-Sufu confirm	SufuKO cytotox	Wnt3a counter	Gal4-VP16 ctr	NR2F2 inh conf
Cc1nn(C(C)(C)C)c(C)c1/C=N/OC(=O)Nc1ccc(Cl)c(Cl)c1	88	-	79	69	70	-	89	-	103	49	84
COC(=O)[C@H](CC(C)C)N(CCc1cn(Cc2ccc(C)cc2)nn1)S(=O)(=O)c1ccc(F)cc1Br	.	.	.	-	-	.	.	.	.	.	.
Cc1csc2ncnc(NCCc3ccccn3)c12	67	-	-	68	-	-	57	29	27	-	48
O=C(NCc1ccc(F)c(F)c1)C1CCCN(c2nc3ccccc3o2)C1 (stereo unspecified)	.	.	.	-	-	.	.	.	.	.	.
O=C(NNc1ccnc2cc(Cl)ccc12)C1CCCCC1	77	-	-	57	-	-	76	35	34	13	65
CC(=O)N1c2ccc(S(=O)(=O)N3CCC(C(=O)N4CCN(c5ccc(Cl)cc5)CC4)CC3)cc2CC1C (stereo unspecified)	76	-	-	44	-	-	74	35	-	-	-
O=C(NCCc1cccc(Cl)c1)c1ccc(OC2CCN(Cc3ccccn3)CC2)cc1	-	-	-	61	-	-	50	-	-	-	40
Cc1occc1-c1nnc(SCC(=O)Nc2ccccn2)n1-c1ccccc1	.	.	.	-	-	.	.	.	.	.	.
CN(c1ccccc1C(=O)Nc1ccc(S(=O)(=O)N2CCCC2)cc1)S(C)(=O)=O	-	-	-	-	-	-	.	.	.	.	.
C[C@@H]1CCN(C2CC2)S(=O)(=O)c2c(cccc2N2CC[C@H](O)C2)O1	.	.	.	-	-	.	.	.	.	.	.
COc1cccc(OC)c1C(=O)Nc1sc2c(c1C(N)=O)CCN(Cc1ccccc1)C2	-	-	-	-	-	-	.	.	.	.	.
O=S(=O)(c1ccc(Cl)cc1)N1CCN(c2ncnc3sccc23)CC1	-	-	-	47	-	-	46	-	35	-	-
COc1ccccc1CC(=O)NC1CCCCCC1	-	-	-	-	-	-	-	-	-	.	.
O=C(NCC(c1ccco1)N1CCCC1)c1ccc(Cl)c(S(=O)(=O)N2CCc3ccccc32)c1 (stereo unspecified)	67	-	-	66	-	-	59	34	28	-	50
Cc1cc(/C=C(\C#N)C(=O)Nc2ccccc2)c(C)n1-c1ccc(C(=O)O)cc1	-	-	-	-	-	-	.	.	.	.	.
CC(C)(C)c1ccc(C(=O)NCCOc2ccccc2F)cc1	55	-	-	53	-	-	74	-	89	-	46
COCCN(C(=O)CSc1nnc(-c2ccccc2F)n1N)c1c(N)n(Cc2ccccc2)c(=O)[nH]c1=O	-	-	-	-	-	-	-	-	-	.	.
O=S1(=O)c2c(cccc2N2CCSCC2)Oc2ccccc2CN1Cc1cn(Cc2cccc(C(F)(F)F)c2)nn1	.	.	.	-	-	.	.	.	.	.	.
COc1ccc(NS(=O)(=O)c2ccc(NC(=O)c3ccc(CN4CCOCC4)cc3)cc2)cc1	57	-	-	64	-	-	-	-	-	-	52
CC(C)(C)C(=O)Nc1cc2nn(-c3ccccc3)nc2cc1Cl	81	82	81	87	73	83	87	83	104	72	101
COc1ccc(CNc2ncnc3sccc23)cc1	61.1	-	-	49.2	-	-	48.5	37.4	-	-	39.3
O=C(NCc1ccco1)C1CCCN(S(=O)(=O)c2cccs2)C1 (stereo unspecified)	.	.	.	-	-	.	.	.	.	.	.
Cn1c(CCN2CCN(c3ccccn3)CC2)nc2cc(NC(=O)COc3ccc(Cl)cc3)ccc21	61	-	-	61	-	-	-	-	29	-	59
O=C1C(Nc2cccc(O)c2)=C(N2CCCCC2)C(=O)c2ccccc21	-	-	-	-	-	-	.	.	.	.	.
C=CCOC(=O)N[C@H](c1ccc2ccccc2c1)[C@H](C)/C=C/CC(=O)OC	.	.	.	-	-	.	.	.	.	.	.
SMILES	Gli-Sufu block	SRC1 inh	SRC3 inh	NR2F2 inh	SRC2 inh	LRH-1 inv ag	Gli-Sufu confirm	SufuKO cytotox	Wnt3a counter	Gal4-VP16 ctr	NR2F2 inh conf
O=C(C1CC1)N1CCN(c2ccc([N+](=O)[O-])cc2)CC1	-	-	-	-	-	-	-	-	-	.	.
CC1CCC(C(C)C)C(OC(=O)Cn2c(-c3ccccc3)[n+](C)c3ccccc32)C1 (stereo unspecified)	87	-	79	57	-	75	89	38	38	14	38
N=c1ccn(CC(=O)c2ccc(-c3ccccc3)cc2)cc1	81.7	-	73.1	57.9	-	-	84.2	-	29.8	-	54.3
O=C(NCC(c1ccco1)N1CCc2ccccc2C1)c1ccc(Cl)c([N+](=O)[O-])c1 (stereo unspecified)	-	-	-	-	-	-	.	.	.	.	.
Cc1cc(C)c2c(ccc3ccccc32)n1	-	-	-	-	-	-	.	.	.	.	.
O=C(CCc1ccccc1-c1ccccc1CCNC(=O)c1ccccc1)NCc1ccccc1	.	.	.	-	-	.	.	.	.	.	.
C#CCNC(=O)C[C@H]1C(=O)N(CCc2ccc(Cl)cc2)C2=CCCC[C@@]21C(=O)OCC	.	.	.	-	-	.	.	.	.	.	.
COc1ccc(CN(C)C(=O)COC(=O)c2c(-c3ccccc3Cl)noc2C)cc1	-	-	-	-	-	-	-	-	-	.	.
O=C1N(CCCO)CCC12CCCCC2	.	.	.	-	-	.	.	.	.	.	.
CCN(CC)c1ccc(Nc2nc(N3CCOCC3)c3ccccc3n2)cc1	66.5	-	-	59.7	-	-	61.8	31.3	-	-	43.0
CC(=O)c1c(C)[nH]c(C(=O)OCC(=O)Nc2cccc(S(=O)(=O)N3CCCC3)c2)c1C	58	-	-	66	-	-	53	-	-	-	-
CC1(C)CC(=O)C=C(C(=O)NC2CCCc3c2cnn3-c2cc(F)cc(F)c2)O1 (stereo unspecified)	-	-	-	-	-	-	.	.	.	.	.
Cc1nn(C)c(C)c1/C=C/C(=O)c1ccc(Cl)cc1Cl	64	-	-	47	-	-	63	-	-	-	38
CCCN(CCC)CCN1C(=O)C2C(C(=O)Nc3ccc(C)cc3)C3C=CC2(O3)C1C(=O)NC1CCCCC1 (stereo unspecified)	-	-	-	-	-	-	.	.	.	.	.
